Records with an inconclusive call do not appear. The source made the active and inactive calls. Unless noted, the call rests on the fitted dose curve; in most records, active means well fitted curve in the direction sought with a large enough effect; inconclusive means small, poorly fitted or top-dose-only effect, or another doubt; inactive means no such curve, though single readings can be large; an effect the other way counts as inactive or inconclusive.
Columns and labels:
[1] = target: Voltage-gated inwardly rectifying potassium channel KCNH2 (Homo sapiens) (UniProt Q12809); test: qHTS Assay for Small Molecule Inhibitors of the Human hERG Channel Activity (AID 588834);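 further: lower thallium flux fluorescence means stronger hERG block; nearly all actives have a fitted effect of over 50% in size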; further: potency means the concentration at half of the fitted maximal effect
Outline: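 Cells were infected with hERG-BacMam virus for 4 hrs at room temperature, grown overnight, then seeded at 2000/well. After dye loading and roughly 10 min compound treatment, thallium influx was triggered and fluorescence recorded.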

[2] = target: Glutaminase kidney isoform, mitochondrial (Homo sapiens) (UniProt O94925); test: qHTS for Inhibitors of Glutaminase (GLS): LOPAC Validation (AID 624146); further: nearly all actives have a fitted effect of over 60% in size; further: potency means the concentration at half of the fitted maximal effect
Outline: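 Compounds were pin-transferred onto hKGA, after which L-glutamine (1 mM solution) and a detection mix of glutamate oxidase, HRP and Amplex Red were added. Initial and 30 min RT fluorescence reads were collected.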

[3] = qHTS of Trypanosoma Brucei Inhibitors: LOPAC Validation (AID 624147); further: 0% is about no effect
Outline: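 Luminescence from Kinase-Glo Plus, added after a 45-minute room-temperature reaction, served as the end-point read-out. The enzyme and substrate were preincubated with compound before ADP (130 uM final) initiated turnover. Concentration-effect curves came from normalized qHTS data.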

[4] = target: Glucagon-like peptide 1 receptor (Homo sapiens) (UniProt P43220); test: qHTS of GLP-1 Receptor Agonists: LOPAC Validation (AID 624148);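 further: luminescence from a luciferase reporter switched on by cAMP; 0% is about no effect; higher luminescence signal means agonism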
Outline: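 Agonism scored as increased luciferase luminescence driven by cAMP in HEK293 clones carrying GLP-1R. Cells settled 12 hours, received compound for 4-6 hr at 37 deg C, 5% CO2, and were read after 12 min detection reagent at RT.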

[5] = qHTS of Nrf2 Activators: LOPAC Validation (AID 624149); further: potency means the concentration at half of the fitted maximal effect
Outline: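 Luciferase signal from ARE activation, read with Steady-Glo after 30 min at room temperature. Compounds were pin-transferred onto AREc32_Fluc cells (1000/well, OPTI-MEM/5% FBS, seeded overnight) and left 24 hr at 37 deg C.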

[6] = HTS Assay for Allosteric Antagonists of the Human D2 Dopamine Receptor: Hit Validation in HTRF (AID 624455);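 further: stable D1 dopamine receptor cell line scored for blocking the D1 response; on the % scale 0 is the no-effect control and ±100 the full control effect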
Outline: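 Inhibition of the D1-mediated response was measured by HTRF. Cells used were a line stably expressing the D1 dopamine receptor.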

[7] = target: Peroxisome proliferator-activated receptor gamma (Homo sapiens) (UniProt P37231); test: qHTS assay for small molecule agonists of peroxisome proliferator-activated receptor gamma signaling (AID 588536; active means well fitted curve in the direction sought with a large enough effect in the signal ratio, with a control signal flat, not every such curve was filed as active; the % refers to the signal ratio; further: potency means the concentration at half of the fitted maximal effect)
Outline: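 Compound treatment: 16 h, 37 C, HEK293 GeneBLAzer cells. Detection: CCF4, 2 h RT. Values: Hill-fit EC50, efficacy as % of 2 uM rosiglitazone.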

[8] = target: Thyroid hormone receptor beta (Homo sapiens) (UniProt P10828); test: qHTS assay for small molecule agonists of thyroid hormone receptor beta signaling (AID 588545; calls by dose curve)
Outline: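 In this cell-based screen, titrated compounds act on HEK 293 cells held in medium with 2% charcoal/dextran FBS, NEAA and pyruvate for 18 hrs at 37 C. Responses are expressed relative to T3 (10 nM) as 100% and basal DMSO as 0%.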

[9] = qHTS assay for small molecule antagonists of retinoid X receptor alpha signaling (AID 588546; active means well fitted inhibition curve with a large enough effect in the signal ratio, with a control signal flat, not every such curve was filed as active; the % refers to the signal ratio;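 further: cells stimulated with 9-cis-retinoic acid as agonist; on the % scale 0 is the no-effect control and ±100 the full control effect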); conditions: HEK293T RXRa-UAS-bla, beta-lactamase ratio, antagonist mode; measured here: W530 green channel, cytotoxicity proxy
Outline: (§1)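 Beta-lactamase reporter inhibition, read as CCF4 fluorescence ratio (ex 405, em 460/530 nm) after 2 h at RT. HEK293T UAS-bla cells, 2500/well, were stimulated with 9-cis-RA at 500 or 100 nM final alongside test compound for 18 h at 37 C.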

[10] = target: Retinoic acid receptor RXR-alpha (Homo sapiens) (UniProt P19793); test: as above; conditions: HEK293T RXRa-UAS-bla, beta-lactamase ratio, antagonist mode
Outline: as §1

[11] = target: Thyroid hormone receptor beta (Homo sapiens) (UniProt P10828); test: qHTS assay for small molecule antagonists of thyroid hormone receptor beta signaling (AID 588547; active means well fitted inhibition curve with a large enough effect in the signal ratio, with a control signal flat, not every such curve was filed as active; the % refers to the signal ratio;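 further: cells stimulated with 0.4 nM T3 agonist during compound exposure; series mostly up to about 77 µM; on the % scale 0 is the no-effect control and ±100 the full control effect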); conditions: TR-UAS-bla HEK293, beta-lactamase ratio, antagonist mode, 18 h
Outline: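 Inhibition of T3-driven (0.4nM final) beta-lactamase reporter activity was measured over 0.59 nM to 92 uM compound after 18 h at 37 C. The cells were GripTite HEK293 TR-UAS-bla in charcoal/dextran-stripped serum, with CCF4 ratio read-out and IC50 from Hill fits.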

[12] = target: Peroxisome proliferator-activated receptor gamma (Homo sapiens) (UniProt P37231); test: qHTS assay for small molecule antagonists of peroxisome proliferator-activated receptor gamma signaling (AID 588537; active means well fitted inhibition curve with a large enough effect in the signal ratio, with a control signal flat, not every such curve was filed as active; the % refers to the signal ratio; further: potency means the concentration at half of the fitted maximal effect)
Outline: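 Antagonist-mode β-lactamase reporter screen run as a titration series. HEK293 PPARγ-UAS-bla cells are stimulated with rosiglitazone (50 nM final) for 16 h, then CCF4 is read at 460/530 nm. Data are scaled between DMSO and rosiglitazone and fitted to the Hill equation.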

[13] = target: Vitamin D3 receptor (Homo sapiens) (UniProt P11473); test: qHTS assay for small molecule antagonists of vitamin D receptor signaling (AID 588541; calls by dose curve;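 further: receptor activated by calcitriol during compound treatment; series mostly up to about 77 µM; on the % scale 0 is the no-effect control and ±100 the full control effect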)
Outline: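 Antagonist-mode beta-lactamase reporter assay: HEK293T VDR-UAS-bla cells were exposed to titrated compound alongside 1-alpha,25-dihydroxyvitamin D3 at 3 nM final for 16 h. Values were normalized to the 50 nM agonist control and DMSO basal, with IC50 and efficacy from Hill equation fits.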

[14] = target: Vitamin D3 receptor (Homo sapiens) (UniProt P11473); test: qHTS assay for small molecule agonists of vitamin D receptor signaling (AID 588543; calls by dose curve;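 further: 0% = DMSO basal and 100% = reference agonist control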)
Outline: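 qHTS in agonist mode: compound titrations stimulate a VDR-driven β-lactamase reporter in HEK293T cells over 16 h at 37 °C. Response normalized to 50 nM 1α,25-dihydroxyvitamin D3 = 100%, DMSO = 0%; Hill fitting gives EC50 and maximal response.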

[15] = qHTS assay for small molecule agonists of retinoid X receptor alpha signaling (AID 588544; calls by dose curve; further: potency means the concentration at half of the fitted maximal effect); conditions: HEK293T RXRa-UAS-bla, beta-lactamase reporter, 18 h; 530 nm emission
[16] = target: Retinoic acid receptor RXR-alpha (Homo sapiens) (UniProt P19793); test: as above

Chain of Peroxisome proliferator-activated receptor gamma (Homo sapiens) (P37231 whole entry, looked up): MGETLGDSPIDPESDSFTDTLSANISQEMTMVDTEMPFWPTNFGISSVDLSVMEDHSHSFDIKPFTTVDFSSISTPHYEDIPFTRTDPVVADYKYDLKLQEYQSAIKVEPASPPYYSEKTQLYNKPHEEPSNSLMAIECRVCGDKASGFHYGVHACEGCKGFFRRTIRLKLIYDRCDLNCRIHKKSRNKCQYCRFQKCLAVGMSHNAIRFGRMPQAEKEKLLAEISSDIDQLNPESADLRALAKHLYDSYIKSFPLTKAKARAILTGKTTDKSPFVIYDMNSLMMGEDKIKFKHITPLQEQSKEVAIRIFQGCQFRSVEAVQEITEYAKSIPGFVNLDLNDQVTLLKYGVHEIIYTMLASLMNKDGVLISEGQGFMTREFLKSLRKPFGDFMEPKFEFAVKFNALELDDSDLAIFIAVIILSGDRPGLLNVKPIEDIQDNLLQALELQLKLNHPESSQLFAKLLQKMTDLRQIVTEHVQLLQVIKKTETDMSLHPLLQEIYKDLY
Chain of Glutaminase kidney isoform, mitochondrial (Homo sapiens) (O94925 whole entry, looked up, canonical isoform): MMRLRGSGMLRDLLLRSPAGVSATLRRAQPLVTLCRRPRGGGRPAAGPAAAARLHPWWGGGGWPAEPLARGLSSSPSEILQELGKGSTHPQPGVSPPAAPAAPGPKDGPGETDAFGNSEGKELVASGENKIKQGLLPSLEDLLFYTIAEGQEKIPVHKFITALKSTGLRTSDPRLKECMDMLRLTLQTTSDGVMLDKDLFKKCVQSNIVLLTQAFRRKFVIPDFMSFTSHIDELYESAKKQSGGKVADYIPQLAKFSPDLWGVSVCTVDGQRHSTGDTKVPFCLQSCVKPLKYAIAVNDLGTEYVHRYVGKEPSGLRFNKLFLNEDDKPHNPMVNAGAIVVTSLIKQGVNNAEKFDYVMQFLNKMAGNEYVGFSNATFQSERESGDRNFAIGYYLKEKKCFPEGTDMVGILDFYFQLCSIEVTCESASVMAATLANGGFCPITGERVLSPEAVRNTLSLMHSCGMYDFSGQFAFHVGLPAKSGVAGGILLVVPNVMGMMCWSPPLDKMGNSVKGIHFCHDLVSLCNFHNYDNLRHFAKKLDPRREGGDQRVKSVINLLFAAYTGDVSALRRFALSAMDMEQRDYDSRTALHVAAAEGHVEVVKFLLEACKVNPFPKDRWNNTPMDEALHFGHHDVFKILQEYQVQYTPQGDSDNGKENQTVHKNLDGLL
Chain of Voltage-gated inwardly rectifying potassium channel KCNH2 (Homo sapiens) (Q12809 whole entry, looked up): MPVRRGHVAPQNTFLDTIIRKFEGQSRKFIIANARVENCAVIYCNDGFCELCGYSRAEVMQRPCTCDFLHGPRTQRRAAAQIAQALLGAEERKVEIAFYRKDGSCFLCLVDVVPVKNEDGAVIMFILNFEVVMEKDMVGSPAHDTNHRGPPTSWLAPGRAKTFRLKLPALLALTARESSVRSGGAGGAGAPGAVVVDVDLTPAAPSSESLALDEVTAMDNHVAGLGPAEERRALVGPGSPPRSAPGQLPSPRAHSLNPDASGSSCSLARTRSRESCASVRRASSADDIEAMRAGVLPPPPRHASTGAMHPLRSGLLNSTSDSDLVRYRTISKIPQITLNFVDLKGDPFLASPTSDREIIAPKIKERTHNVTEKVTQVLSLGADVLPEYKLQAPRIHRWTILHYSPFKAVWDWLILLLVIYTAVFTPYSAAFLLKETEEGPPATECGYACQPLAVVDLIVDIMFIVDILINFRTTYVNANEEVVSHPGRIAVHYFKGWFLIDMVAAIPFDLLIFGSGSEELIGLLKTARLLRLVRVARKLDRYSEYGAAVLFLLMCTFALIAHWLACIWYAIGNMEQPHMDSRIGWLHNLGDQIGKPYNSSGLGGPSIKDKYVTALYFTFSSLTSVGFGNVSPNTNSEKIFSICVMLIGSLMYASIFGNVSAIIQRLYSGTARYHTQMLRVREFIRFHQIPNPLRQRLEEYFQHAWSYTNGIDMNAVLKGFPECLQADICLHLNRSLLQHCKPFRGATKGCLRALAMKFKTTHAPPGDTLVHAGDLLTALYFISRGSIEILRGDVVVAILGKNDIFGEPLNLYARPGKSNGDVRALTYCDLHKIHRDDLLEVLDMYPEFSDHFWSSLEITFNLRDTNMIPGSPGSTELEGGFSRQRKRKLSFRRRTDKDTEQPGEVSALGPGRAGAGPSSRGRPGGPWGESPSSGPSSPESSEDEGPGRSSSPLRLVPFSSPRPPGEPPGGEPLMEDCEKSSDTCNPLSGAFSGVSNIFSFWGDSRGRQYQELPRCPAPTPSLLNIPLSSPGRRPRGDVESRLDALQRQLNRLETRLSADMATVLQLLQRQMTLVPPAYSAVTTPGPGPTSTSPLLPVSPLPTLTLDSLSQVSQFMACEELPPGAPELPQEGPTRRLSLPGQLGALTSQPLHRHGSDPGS
Chain of Vitamin D3 receptor (Homo sapiens) (P11473 whole entry, looked up): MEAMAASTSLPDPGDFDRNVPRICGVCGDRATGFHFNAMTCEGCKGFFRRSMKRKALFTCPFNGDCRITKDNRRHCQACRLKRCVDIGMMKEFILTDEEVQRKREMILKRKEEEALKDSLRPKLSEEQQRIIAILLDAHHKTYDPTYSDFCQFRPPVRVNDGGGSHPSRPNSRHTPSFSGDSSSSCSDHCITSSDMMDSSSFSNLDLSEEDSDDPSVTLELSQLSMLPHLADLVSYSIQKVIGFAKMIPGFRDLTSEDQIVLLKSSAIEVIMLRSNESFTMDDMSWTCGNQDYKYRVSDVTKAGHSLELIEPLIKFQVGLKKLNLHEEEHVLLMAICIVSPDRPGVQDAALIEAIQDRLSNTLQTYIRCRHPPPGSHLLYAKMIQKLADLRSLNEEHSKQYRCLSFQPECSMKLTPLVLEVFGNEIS
Chain of Glucagon-like peptide 1 receptor (Homo sapiens) (P43220 whole entry, looked up): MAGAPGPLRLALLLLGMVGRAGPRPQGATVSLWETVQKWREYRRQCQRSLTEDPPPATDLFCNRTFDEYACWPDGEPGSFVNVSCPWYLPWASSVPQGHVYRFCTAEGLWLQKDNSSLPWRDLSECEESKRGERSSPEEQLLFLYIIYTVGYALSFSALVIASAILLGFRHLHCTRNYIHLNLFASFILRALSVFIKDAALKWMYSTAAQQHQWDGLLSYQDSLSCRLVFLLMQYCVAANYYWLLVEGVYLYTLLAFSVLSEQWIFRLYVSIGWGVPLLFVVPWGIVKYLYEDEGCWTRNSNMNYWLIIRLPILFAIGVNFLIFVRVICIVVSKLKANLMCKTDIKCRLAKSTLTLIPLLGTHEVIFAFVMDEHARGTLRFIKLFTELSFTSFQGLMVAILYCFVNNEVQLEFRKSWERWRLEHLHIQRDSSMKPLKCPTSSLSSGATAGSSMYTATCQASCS
Chain of Thyroid hormone receptor beta (Homo sapiens) (P10828 whole entry, looked up): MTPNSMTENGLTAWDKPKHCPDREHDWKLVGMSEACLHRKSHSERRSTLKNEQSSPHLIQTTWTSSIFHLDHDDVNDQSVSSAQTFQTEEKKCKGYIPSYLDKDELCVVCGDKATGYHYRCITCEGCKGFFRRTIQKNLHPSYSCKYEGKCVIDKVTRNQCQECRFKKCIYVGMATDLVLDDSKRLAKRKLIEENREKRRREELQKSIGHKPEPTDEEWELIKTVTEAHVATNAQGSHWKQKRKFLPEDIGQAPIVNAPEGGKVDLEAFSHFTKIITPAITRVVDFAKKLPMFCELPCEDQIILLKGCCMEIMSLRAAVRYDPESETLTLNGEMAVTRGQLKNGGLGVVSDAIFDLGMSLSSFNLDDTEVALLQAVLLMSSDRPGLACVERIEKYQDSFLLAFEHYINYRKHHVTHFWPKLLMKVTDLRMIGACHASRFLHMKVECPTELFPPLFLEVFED
Chain of Retinoic acid receptor RXR-alpha (Homo sapiens) (P19793 whole entry, looked up): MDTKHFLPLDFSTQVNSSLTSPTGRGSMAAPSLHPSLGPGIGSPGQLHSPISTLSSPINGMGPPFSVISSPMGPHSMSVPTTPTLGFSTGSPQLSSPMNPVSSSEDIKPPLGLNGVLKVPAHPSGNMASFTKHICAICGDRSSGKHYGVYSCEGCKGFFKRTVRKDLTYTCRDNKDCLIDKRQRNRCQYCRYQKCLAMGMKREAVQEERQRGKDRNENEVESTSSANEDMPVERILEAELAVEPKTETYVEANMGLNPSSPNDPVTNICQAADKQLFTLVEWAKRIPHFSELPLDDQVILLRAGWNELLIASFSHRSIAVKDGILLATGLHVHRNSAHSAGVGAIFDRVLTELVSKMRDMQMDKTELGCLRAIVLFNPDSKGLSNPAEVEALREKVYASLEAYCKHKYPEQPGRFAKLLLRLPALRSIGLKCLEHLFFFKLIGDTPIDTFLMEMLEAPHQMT

COc1ccc(C(=O)NCc2cccnc2)cc1C(=O)NCc1cccnc1
inactive: Potency [1] | Potency [2] | Potency [3] | Potency [4] | Potency [5] | Potency [6]

Cc1nc(N=Nc2ccc(S(=O)(=O)O)cc2S(=O)(=O)O)c(COP(=O)(O)O)c(C=O)c1O
inactive: Potency [1] | Potency [2] | Potency [3] | Potency [4] | Potency [5] | Potency [6]

CC1C(=O)N(C)C(=O)c2nc[nH]c21 (stereo not given)
inactive: Potency [1] | Potency [2] | Potency [3] | Potency [4] | Potency [5] | Potency [6]

C=C(C)C1CC=C(C(=O)O)CC1 (stereo not given)
inactive: Potency [1] | Potency [2] | Potency [3] | Potency [4] | Potency [5] | Potency [6]

CCCCCCCCCCCCCCSCC(=O)O
10.4%: max response [9]
active: Potency [7] 28200 nM
inactive: outcome [8] | max response [10] 5.79% | activity change % (negative = inhibition) [11] -24.7% | Potency [1] | Potency [3] | Potency [5] | Potency [6]

CCCn1c(=O)c2[nH]c(C3CCCC3)nc2n(CCC)c1=O
inactive: Potency [1] | Potency [2] | Potency [3] | Potency [4] | Potency [5] | Potency [6]

N[C@H]1CONC1=O
inactive: Potency [1] | Potency [2] | Potency [3] | Potency [4] | Potency [5]

NC(=O)c1ccccc1
-1.09%: max response [15]
-3.13%: max response [9]
inactive: Potency [7] | Potency [12] | outcome [13] | outcome [14] | Potency [16] | outcome [8] | max response [10] 5.33% | activity change % (negative = inhibition) [11] -4.09% | Potency [1] | Potency [2] | Potency [3] | Potency [4] | Potency [5] | Potency [6]

NC(=O)CC[C@H](N)C(=O)O
inactive: Potency [1] | Potency [2] | Potency [3] | Potency [4] | Potency [5] | Potency [6]

CNCCNS(=O)(=O)c1cccc2cnccc12
inactive: Potency [1] | Potency [2] | Potency [3] | Potency [4] | Potency [5] | Potency [6]

c1ccc2nc(C3=NCCN3)ccc2c1
inactive: Potency [1] | Potency [2] | Potency [3] | Potency [4] | Potency [5] | Potency [6]

O=C(O)C1=CC(=C(c2ccc(O)c(C(=O)O)c2)c2ccc(O)c(C(=O)O)c2)C=CC1=O
inactive: Potency [1] | Potency [2] | Potency [3] | Potency [4] | Potency [5] | Potency [6]

N#C/C(=C\c1ccc(O)c(O)c1)C(=O)NCCc1ccccc1
inactive: Potency [3] | Potency [4] | Potency [5] | Potency [6]
active: Potency [1] 3980 nM | Potency [2] 1120 nM

OCC1NCC(O)C(O)C1O (stereo not given)
inactive: Potency [1] | Potency [2] | Potency [3] | Potency [4]

O=C(OCCN1CCOCC1)C1(c2ccccc2)CCCCC1
inactive: Potency [1] | Potency [2] | Potency [3] | Potency [4] | Potency [5] | Potency [6]

CCCc1c(-c2ccc(O)cc2)nn(-c2ccc(O)cc2)c1-c1ccc(O)cc1
inactive: outcome [14] | Potency [1] | Potency [2] | Potency [3] | Potency [4] | Potency [5] | Potency [6]
active: Potency [12] 22400 nM

Nc1nc2ccc(Cl)cc2c2nc(-c3ccco3)nn12
inactive: Potency [1] | Potency [2] | Potency [3] | Potency [4] | Potency [6]
active: Potency [5] 1460 nM

C/C(=C\c1ccc(C(=O)O)cc1)c1ccc2c(c1)C(C)(C)CCC2(C)C
0.91%: max response [15]
active: Potency [16] 708 nM
-6.55%: max response [9]
inactive: outcome [13] | outcome [14] | max response [10] 9.51% | Potency [1] | Potency [2] | Potency [3] | Potency [4] | Potency [5] | Potency [6]

CCSC(=N)N
inactive: Potency [1] | Potency [2] | Potency [3] | Potency [4] | Potency [5] | Potency [6]

C[N+](C)(C)CC=O
inactive: Potency [1] | Potency [2] | Potency [3] | Potency [4] | Potency [5] | Potency [6]

CCOC(=O)C12CC1/C(=N/O)c1ccccc1O2 (stereo not given)
inactive: Potency [1] | Potency [2] | Potency [3] | Potency [4] | Potency [5]

CC(N)(Cc1ccc(O)cc1)C(=O)O (stereo not given)
inactive: Potency [1] | Potency [2] | Potency [3] | Potency [4] | Potency [5] | Potency [6]

CC(=O)C(C)=O
-1.88%: max response [15]
7.05%: max response [9]
inactive: Potency [7] | outcome [13] | outcome [14] | Potency [16] | outcome [8] | max response [10] 13% | activity change % (negative = inhibition) [11] -0.316% | Potency [1] | Potency [2] | Potency [3] | Potency [5] | Potency [6]

NOCC(=O)O
inactive: Potency [1] | Potency [2] | Potency [3] | Potency [4] | Potency [5]

COC(=O)C(N)Cc1ccc(Cl)cc1 (stereo not given)
inactive: Potency [1] | Potency [2] | Potency [3] | Potency [4] | Potency [5] | Potency [6]

CC(=O)O[C@H]1CC2(C)[C@@H](C[C@@H](O)[C@H]3[C@@]4(C)CC[C@@H](O)[C@@H](C)[C@@H]4CC[C@@]32C)C1=C(CCC=C(C)C)C(=O)O (stereo not given in full)
inactive: Potency [1] | Potency [2] | Potency [3] | Potency [4] | Potency [5] | Potency [6]
